Screening results deposited in PubChem BioAssay by National Center for Advancing Translational Sciences (NCATS).
In the library only some 8.3% were active in any assay of this set; here they are far more common.
HCV inhibitor = qHTS Assay for Inhibitors of Hepatitis C Virus (HCV). Huh7.5.1 HCVcc-Cre infection, luciferase reporter, 44 h. Potency, µM (titrated, usually from 41.8 µM), most hits filed as inhibitors. hit rate 3.4% among 340,000
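1,000 cells/well; 4 h culture; + compound; + HCVcc-Cre (~0.5 moi); 44 h; luciferase substrate, RT 15 min; read 15 sec.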
MARV entry inh = qHTS for inhibitors of binding or entry into cells for Marburg Virus; Marburg virus pseudotyped entry inhibition, cell reporter; Potency, µM (doses to about 37.8 µM), hits mostly inhibitors; hit rate 1.8% among 300,000; AID 540276, 2011; calls by dose curve; tested in HEK293 cells
Lassa entry inh = qHTS for Inhibitors of binding or entry into cells for Lassa Virus; Lassa virus pseudotype entry inhibition, cell reporter; Potency, µM (titrated, usually from 37.9 µM), actives largely listed as inhibitors; hit rate 1.2% among 300,000; calls by dose curve; tested in HEK293 cells; note: nearly all actives have a fitted effect of over 50% in size
HCMV inh = qHTS Assay for inhibitors of the human cytomegalovirus (HCMV) | HFF cells, HCMV-luciferase reporter, 72 h; stronger effect = lower value | activity change, negative = inhibition, % at 57.5 µM | hit rate 4.5% among 410,000; in the data active = activity change below about -60%; inconclusive = no clear call, values can overlap the other calls; inactive = above about -39%
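After 16 h attachment at 37C, HFF cells received test compound and HCMV-luciferase (1 PFU/cell); reporter luminescence read 72 h later, data normalized against buffer-only and known inhibitor Salinomycin.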
FMDV antiviral = High Throughput Screening for Foot and Mouth Disease Virus Antivirals; FMDV antiviral cell-based qHTS; Potency, µM (highest dose often 57.9 µM), hits mostly inhibitors; hit rate 1.2% among 410,000; calls by dose curve; tested in HEK293T cells; note: read-out not given here; nearly all actives have a fitted effect of over 45% in size
Giardia FBPA inh-1 = qHTS Assay for Inhibitors of Fructose-1,6-bisphosphate Aldolase from Giardia Lamblia; A8B2U2; purified Giardia FBPA; Potency, µM (series often up to 59.6 µM), actives largely listed as inhibitors; hit rate 0.71% among 290,000; note: nearly all actives have a fitted effect of over 55% in size
Target sequence (A8B2U2 whole entry, looked up): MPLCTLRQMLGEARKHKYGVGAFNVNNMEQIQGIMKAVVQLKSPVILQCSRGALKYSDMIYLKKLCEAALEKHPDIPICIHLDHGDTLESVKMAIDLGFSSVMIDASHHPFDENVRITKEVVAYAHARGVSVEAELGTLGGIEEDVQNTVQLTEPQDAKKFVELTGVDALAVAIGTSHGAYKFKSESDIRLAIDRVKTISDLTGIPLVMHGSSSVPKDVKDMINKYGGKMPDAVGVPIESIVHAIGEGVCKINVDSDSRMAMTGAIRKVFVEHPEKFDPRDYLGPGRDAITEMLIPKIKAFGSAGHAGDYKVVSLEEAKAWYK
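40 nM FBPA preincubated 10 min at RT with compound (up to 57.5 uM final), then substrate plus GAPDH/TPI/NAD/arsenate coupling and diaphorase/resazurin added. Fluorescence read after 20 min at RT, 525/598 nm.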
Giardia growth = qHTS Assay for Inhibitors of Fructose-1,6-bisphosphate Aldolase from Giardia Lamblia: Giardia lamblia growth inhibition; shares compounds with Giardia FBPA inh-1; Giardia lamblia trophozoite growth inhibition; Potency, µM (doses to about 57.5 µM), hits mostly inhibitors; hit rate 5% among 1,500;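 note: trophozoites exposed to compound for 48 h at 37 °C; nearly all actives have a fitted effect of over 70% in size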
Mammalian tox = qHTS Assay for Inhibitors of Fructose-1,6-bisphosphate Aldolase from Giardia Lamblia: Mammalian cellular toxicity; AID 2786, 2010; mammalian cell viability counter-screen, qHTS; Potency, µM (doses to about 57.5 µM), most hits filed as inhibitors; shares compounds with Giardia FBPA inh-1; hit rate 4% among 1,500;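 note: Chinese hamster ovary cells used as mammalian cytotoxicity surrogate; viability measured as cellular ATP by luminescence; compound exposure lasted 48 h before reading; nearly all actives have a fitted effect of over 60% in size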
Giardia FBPA inh-2 = qHTS Assay for Inhibitors of Fructose-1,6-bisphosphate Aldolase from Giardia Lamblia: Primary screen confirmation | purified Giardia aldolase enzyme activity, qHTS | hit rate 5% among 1,500 | Potency, µM (series often up to 57.5 µM), hits mostly inhibitors | shares compounds with Giardia FBPA inh-1; note: nearly all actives have a fitted effect of over 45% in size
Rabbit FBPA inh = qHTS Assay for Inhibitors of Fructose-1,6-bisphosphate Aldolase from Giardia Lamblia: Rabbit FBPA Selectivity; Rabbit muscle FBPA enzyme inhibition, selectivity counter-screen; hit rate 4% among 1,500; shares compounds with Giardia FBPA inh-1; Potency, µM (series often up to 57.5 µM), hits mostly inhibitors; note: nearly all actives have a fitted effect of over 60% in size
GAPDH coupling = qHTS Assay for Inhibitors of Fructose-1,6-bisphosphate Aldolase from Giardia Lamblia: Coupling assay counterscreen confirmation; shares compounds with Giardia FBPA inh-1; GAPDH coupling enzyme counterscreen, biochemical, qHTS; Potency, µM (top dose mostly 57.5 µM), most hits filed as inhibitors; hit rate 6% among 1,500; note: nearly all actives have a fitted effect of over 55% in size
Large screens that a line does not name were inactive (follow-up assays come after a bar, where shown); [ ] = another dose, or the depositor's remark. Unless noted, calls come from the whole dose curve; as a rule, active = well fitted curve in the direction sought with a large enough effect; inconclusive = small, poorly fitted or top-dose-only effect, or another doubt; inactive = no such curve, though single readings can be large; an effect the other way counts as inactive or inconclusive.

CC(=O)NC(c1cccs1)c1cc([N+](=O)[O-])c2cccnc2c1O (centres undefined)	HCV inhibitor 13µM, MARV entry inh inconclusive, Lassa entry inh inconclusive, HCMV inh inconclusive, FMDV antiviral inconclusive, Giardia FBPA inh-1 inconclusive | Giardia growth inactive | Mammalian tox 29µM | Giardia FBPA inh-2 inconclusive | Rabbit FBPA inh inconclusive | GAPDH coupling 13µM
O=C(CCS(=O)(=O)c1cc(Br)cc2c1N(C(=O)C1CC1)CC2)NCc1ccccc1Cl	none (no result: HCV inhibitor, Giardia FBPA inh-1)
Cc1ccc(C(C(=O)NCc2ccco2)N(C(=O)CNC(=O)c2cccs2)c2c(C)cccc2C)cc1 (centres undefined)	MARV entry inh inconclusive, HCMV inh inconclusive
COC(=O)c1sccc1S(=O)(=O)N(CC(=O)Nc1cccc(C)c1C)c1ccc(C)c(C)c1	none (no result: HCV inhibitor, MARV entry inh, Giardia FBPA inh-1)
O=C(CSc1cccc[n+]1[O-])Nc1ccccc1Oc1ccccc1	MARV entry inh inconclusive, FMDV antiviral inconclusive, Giardia FBPA inh-1 6.3µM (no result: Lassa entry inh) | Giardia growth inactive | Mammalian tox 20µM | Giardia FBPA inh-2 inactive | Rabbit FBPA inh inactive | GAPDH coupling inactive
CCNC(=S)NS(=O)(=O)c1ccc(C)cc1	Giardia FBPA inh-1 3.5µM | Giardia growth inactive | Mammalian tox inactive | Giardia FBPA inh-2 inactive | Rabbit FBPA inh inactive | GAPDH coupling inactive
COc1cccc([C@H]2C(C(=O)c3cccs3)=C(O)C(=O)N2c2cc(C)on2)c1	none (no result: HCV inhibitor, Lassa entry inh, HCMV inh, FMDV antiviral, Giardia FBPA inh-1)
CC1=NOC(=O)/C1=C\c1ccc(-c2ccc(Br)cc2C(=O)O)o1	Giardia FBPA inh-1 5µM | Giardia growth inactive | Mammalian tox inactive | Giardia FBPA inh-2 inactive | Rabbit FBPA inh inactive | GAPDH coupling inactive
C=CCNC(=S)NNc1nc2sc3c(c2c(=O)[nH]1)CC(C)(C)OC3	HCV inhibitor inconclusive, MARV entry inh inconclusive, Lassa entry inh inconclusive, Giardia FBPA inh-1 1.3µM | Giardia growth inconclusive | Mammalian tox inactive | Giardia FBPA inh-2 inactive | Rabbit FBPA inh inactive | GAPDH coupling inactive
COC(=O)c1sc(NC(=S)NC(=O)c2cccc(Br)c2)nc1C	Giardia FBPA inh-1 11µM (no result: MARV entry inh, Lassa entry inh) | Giardia growth inactive | Mammalian tox inactive | Giardia FBPA inh-2 inactive | Rabbit FBPA inh inactive | GAPDH coupling inactive
COc1ccccc1N(CC(=O)NCc1ccco1)S(C)(=O)=O	MARV entry inh inconclusive
COc1ccc(NS(=O)(=O)c2cccc(NC(=O)CCC(=O)c3cccs3)c2)cc1	none
Cc1n[nH]c2ccc(Br)cc2c1=O	none (no result: HCV inhibitor, MARV entry inh, Lassa entry inh, Giardia FBPA inh-1)
COC/C=C/C1=CC2=CC(=O)C(C)(OC(=O)c3cnc4ccccc4n3)C(=O)C2=CN1Cc1ccccc1 (centres undefined)	FMDV antiviral 14µM, Giardia FBPA inh-1 2.2µM (no result: Lassa entry inh) | Giardia growth inactive | Mammalian tox inactive | Giardia FBPA inh-2 inconclusive | Rabbit FBPA inh inconclusive | GAPDH coupling 25µM
CCc1ccc(S(=O)(=O)NC(=S)Nc2ccccc2)cc1	none
CCOc1ccccc1CN1CCC(N2CCOCC2)CC1	Giardia FBPA inh-1 8.9µM (no result: MARV entry inh, Lassa entry inh) | Giardia growth inactive | Mammalian tox inactive | Giardia FBPA inh-2 inconclusive | Rabbit FBPA inh inactive | GAPDH coupling inactive
Cc1ccc(O)c(N=Cc2cccs2)c1	MARV entry inh inconclusive, Giardia FBPA inh-1 20µM | Giardia growth inactive | Mammalian tox inactive | Giardia FBPA inh-2 35µM | Rabbit FBPA inh 40µM | GAPDH coupling 50µM
